From PubChem BioAssay (NCI)
Compounds without any hit were thinned out: in the full panel of roughly 79,000, 15% have a hit. The source made the active and inactive calls. Cut-off read from the data, not from the text of the source: active = growth inhibition above about 70%; inactive = the rest.

Tests used:
[1] = NCI Yeast Anticancer Drug Screen. Data for the mlh1 rad18 strain (AID 175); conditions: S. cerevisiae mlh1 rad18 strain growth inhibition, active compounds read high
Outline: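 Read-out is yeast growth inhibition, calculated against vehicle-only controls. The compound was applied to a strain engineered with DNA damage repair alterations.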

[2] = NCI Yeast Anticancer Drug Screen. Data for the rad18 strain (AID 177); conditions: S. cerevisiae rad18 mutant growth inhibition, active compounds read high
Outline: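 Growth of the mutant yeast strain after compound exposure, normalised to vehicle-only cultures.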

[3] = NCI Yeast Anticancer Drug Screen. Data for the rad52 strain (AID 147);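 note: 0% = growth of vehicle-treated control cultures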; conditions: S. cerevisiae rad52 mutant growth inhibition, active compounds read high
Outline: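 Compounds are applied to a genetically defined yeast strain lacking normal DNA damage repair, and inhibition of growth is expressed relative to cultures given vehicle only.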

[4] = NCI Yeast Anticancer Drug Screen. Data for the wt1 strain (AID 149);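 note: 0% = growth of vehicle-treated wt1 cultures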; conditions: S. cerevisiae wt1 strain (SPY 50644) growth inhibition, active compounds read high
Outline: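 wt1 strain grown with compound or vehicle; inhibition taken from the growth difference.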

[5] = NCI Yeast Anticancer Drug Screen. Data for the rad50EPP+ strain (AID 151);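 note: 0% = growth of vehicle-treated control cultures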; conditions: S. cerevisiae rad50 mutant strain, active compounds read high
Outline: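 Compounds were applied to the rad50EPP+ yeast strain, which bears a defined DNA repair alteration, and growth inhibition was determined relative to vehicle-treated cultures.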

[6] = NCI Yeast Anticancer Drug Screen. Data for the mgt1 strain (AID 153); conditions: S. cerevisiae mgt1 mutant growth inhibition, active compounds read high
Outline: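 Strain: mgt1 yeast, one of a set carrying defined DNA damage repair or cell cycle control alterations. Compound-treated growth compared with vehicle.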

[7] = NCI Yeast Anticancer Drug Screen. Data for the rad50 strain (AID 155);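 note: 0% = growth of vehicle-only cultures of the same strain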; conditions: S. cerevisiae rad50 strain growth inhibition, active compounds read high
Outline: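 DNA repair mutant yeast, compound exposure, growth read-out; inhibition is taken relative to vehicle.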

[8] = NCI Yeast Anticancer Drug Screen. Data for the mec2-1 strain (AID 157); conditions: S. cerevisiae mec2-1 strain, active compounds read high
Outline: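 Strain: mec2-1 (DNA repair/cell cycle alteration). Compound exposure, then growth measured; inhibition expressed relative to vehicle.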

[9] = NCI Yeast Anticancer Drug Screen. Data for the rad14 strain (AID 159);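 note: 0% = growth of vehicle-treated control cultures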; conditions: S. cerevisiae rad14 strain growth inhibition, active compounds read high
Outline: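 DNA repair-defective yeast, compound-exposed; % growth inhibition derived by comparison with vehicle-treated controls.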

[10] = NCI Yeast Anticancer Drug Screen. Data for the CLN2oe strain (AID 163);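 note: 0% = growth of vehicle-only control cultures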; conditions: S. cerevisiae CLN2oe strain, active compounds read high
Outline: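 Growth of a genetically modified yeast strain is measured after compound exposure and compared with cultures given vehicle alone.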

[11] = NCI Yeast Anticancer Drug Screen. Data for the bub3 strain (AID 167); conditions: S. cerevisiae bub3 mutant strain, active compounds read high
Outline: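 In this screen, a yeast mutant lacking normal mitotic checkpoint function is challenged with compound. Relative growth versus vehicle gives the inhibition value.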

[12] = NCI Yeast Anticancer Drug Screen. Data for the wt2 strain (AID 169);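 note: 0% = growth of vehicle-treated yeast cultures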; conditions: S. cerevisiae wt2 strain growth inhibition, active compounds read high
Outline: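 This strain belongs to a panel of yeast strains with defined genetic alterations in DNA damage repair or cell cycle control. Compounds are applied, and growth inhibition is measured against vehicle-treated cultures.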

[13] = NCI Yeast Anticancer Drug Screen. Data for the mlh1 strain (AID 171);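 note: 0% = growth of vehicle-treated control cultures of the same strain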; conditions: S. cerevisiae mlh1 strain growth inhibition, active compounds read high
Outline: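 Growth of the mutant yeast strain after compound exposure, expressed as inhibition relative to vehicle-only controls.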

[14] = NCI Yeast Anticancer Drug Screen. Data for the sgs1 strain (AID 173);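 note: 0% = growth of vehicle-only control cultures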; conditions: S. cerevisiae sgs1 mutant, active compounds read high
Outline: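 Growth of a yeast strain bearing a defined genetic alteration is measured after compound treatment. Inhibition is expressed relative to vehicle-only controls.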

[15] = NCI Yeast Anticancer Drug Screen. Data for the sgs1 mgt1 strain (AID 161);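 note: 0% = growth of cultures given vehicle only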; conditions: S. cerevisiae sgs1 mgt1 strain, active compounds read high
Outline: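 Mutant yeast exposed to compound; growth scored against vehicle-only wells.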

[16] = at 50.0 µM (retest, dose inferred, filed as 5.0)
[17] = at 5.0 µM (retest, dose inferred, filed as 0.5)

Measured: growth inhibition

O=c1ccc2ccccc2c2ccccc12
active: [1]; [16] 99% | [1]; at 50.0 µM 90.9% | [2]; at 11.0 µM 76% | [2]; at 33.0 µM 97% | [2]; at 100.0 µM 97%
inactive: [2]; at 1.2 µM -4% | [2]; at 3.7 µM -3%

Cc1c(C(C)C)cc(OCCO)cc1C(C)C
inactive: [3]; at 1.2 µM -3% | [3]; at 3.7 µM -1% | [3]; at 11.0 µM -4% | [3]; at 33.0 µM 4% | [4]; at 1.2 µM -2% | [4]; at 3.7 µM -3% | [4]; at 11.0 µM -3% | [4]; at 33.0 µM -7% | [4]; at 100.0 µM -7% | [5]; at 1.2 µM -1% | [5]; at 3.7 µM -2% | [5]; at 11.0 µM 0% | [5]; at 33.0 µM 6% | [5]; at 100.0 µM 16% | [6]; at 1.2 µM -4% | [6]; at 3.7 µM -11% | [6]; at 11.0 µM -9% | [6]; at 33.0 µM -12% | [6]; at 100.0 µM 7% | [7]; at 1.2 µM -3% | [7]; at 3.7 µM 2% | [7]; [17] -8% | [7]; at 11.0 µM 2% | [7]; at 33.0 µM 5% | [7]; [16] -20% | [7]; at 50.0 µM 68.7% | [8]; at 1.2 µM -4% | [8]; at 3.7 µM -7% | [8]; [17] -18% | [8]; at 11.0 µM -8% | [8]; at 33.0 µM -10% | [8]; [16] -11% | [8]; at 50.0 µM -29.8% | [8]; at 100.0 µM 15% | [9]; at 1.2 µM -3% | [9]; at 3.7 µM -7% | [9]; at 11.0 µM -2% | [9]; at 33.0 µM -4% | [9]; at 100.0 µM 36% | [10]; at 1.2 µM -3% | [10]; at 3.7 µM -3% | [10]; at 11.0 µM -4% | [10]; at 33.0 µM 0% | [11]; at 1.2 µM -3% | [11]; at 3.7 µM -8% | [11]; [17] -16% | [11]; at 11.0 µM -4% | [11]; at 33.0 µM -5% | [11]; [16] -6% | [11]; at 50.0 µM -16.6% | [11]; at 100.0 µM 22% | [12]; at 1.2 µM -4% | [12]; at 3.7 µM -4% | [12]; at 11.0 µM -6% | [12]; at 33.0 µM -10% | [12]; at 100.0 µM 33% | [13]; at 1.2 µM -9% | [13]; at 3.7 µM -4% | [13]; at 11.0 µM -14% | [13]; at 33.0 µM -11% | [13]; at 100.0 µM 26% | [14]; at 1.2 µM -1% | [14]; at 3.7 µM -3% | [14]; at 11.0 µM -1% | [14]; at 33.0 µM -3% | [14]; at 100.0 µM 45% | [1]; [17] -3% | [1]; [16] -18% | [2]; at 1.2 µM -4% | [2]; at 3.7 µM -7% | [2]; at 11.0 µM -5% | [2]; at 33.0 µM -8% | [2]; at 100.0 µM 65%
active: [3]; at 100.0 µM 77% | [7]; at 100.0 µM 73% | [10]; at 100.0 µM 73% | [1]; at 50.0 µM 83%

O=C1C(Br)=C(c2ccccc2)O/C1=C/C(=O)c1ccc(Br)cc1
inactive: [3]; at 1.2 µM 2% | [3]; at 3.7 µM 6% | [3]; at 11.0 µM 12% | [3]; at 33.0 µM 26% | [4]; at 1.2 µM 3% | [4]; at 3.7 µM 5% | [4]; at 11.0 µM 10% | [4]; at 33.0 µM 16% | [4]; at 100.0 µM 44% | [5]; at 1.2 µM 9% | [5]; at 3.7 µM 22% | [5]; at 11.0 µM 59% | [6]; at 1.2 µM 2% | [6]; at 3.7 µM 5% | [6]; at 11.0 µM 10% | [6]; at 33.0 µM 36% | [7]; at 1.2 µM 4% | [7]; at 3.7 µM 5% | [7]; [17] -21% | [7]; at 11.0 µM 11% | [7]; at 33.0 µM 18% | [7]; [16] 34% | [7]; at 50.0 µM 24.2% | [7]; at 100.0 µM 49% | [8]; at 1.2 µM -1% | [8]; at 3.7 µM 5% | [8]; [17] -6% | [8]; at 11.0 µM 8% | [8]; at 33.0 µM 20% | [8]; [16] 25% | [8]; at 50.0 µM 21.1% | [15]; [17] -7% | [15]; [16] 39% | [15]; at 50.0 µM 53.9% | [10]; at 1.2 µM 1% | [10]; at 3.7 µM 1% | [10]; at 11.0 µM 4% | [10]; at 33.0 µM 9% | [10]; at 100.0 µM 18% | [11]; at 1.2 µM -2% | [11]; at 3.7 µM -2% | [11]; [17] -16% | [11]; at 11.0 µM -1% | [11]; at 33.0 µM 6% | [11]; [16] 21% | [11]; at 50.0 µM 15.4% | [12]; at 1.2 µM 1% | [12]; at 3.7 µM 3% | [12]; at 11.0 µM 7% | [12]; at 33.0 µM 31% | [12]; at 100.0 µM 69% | [13]; at 1.2 µM -2% | [13]; at 3.7 µM 1% | [13]; at 11.0 µM 9% | [13]; at 33.0 µM 20% | [14]; at 1.2 µM 1% | [14]; at 3.7 µM 5% | [14]; at 11.0 µM 15% | [14]; at 33.0 µM 37% | [1]; [17] -16% | [1]; [16] 62% | [1]; at 50.0 µM 52.6% | [2]; at 1.2 µM 2% | [2]; at 3.7 µM 3% | [2]; at 11.0 µM 13% | [2]; at 33.0 µM 25%
active: [3]; at 100.0 µM 75% | [5]; at 33.0 µM 84% | [5]; at 100.0 µM 86% | [6]; at 100.0 µM 88% | [8]; at 100.0 µM 92% | [11]; at 100.0 µM 84% | [13]; at 100.0 µM 89% | [14]; at 100.0 µM 94% | [2]; at 100.0 µM 79%
